RecA splice inh – blocks M. tuberculosis RecA intein splicing; cell-free RecA intein splicing, fluorescence; 0.75% of 290,000 active; P9WHJ3; inhibition, % (test concentration not listed); in the data active = inhibition above about 30%;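 note: 0% = vehicle wells and 100% = reference inhibitor control wells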
Mtb betalactam – beta-lactam sensitization of Mtb H37Rv; M. tuberculosis H37Rv growth with meropenem, percent inhibition; inhibition, % at 25 µM; 0.27% of 330,000 active; AID 434955;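 note: growth measured after seven days incubation then overnight dye step; 0% = bacteria only wells and 100% = bacteria with antibiotic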
BioA inh-1 – BioA (M. tuberculosis) enzyme inhibition. purified M. tuberculosis BioA enzyme, plate reader. inhibition, % at 9.99 µM. 0.096% of 360,000 active. AID 602481; in the data active = inhibition above about 40%
CCHFV vOTU inh – blocks the CCHF virus ovarian tumor domain protease. CCHFV vOTU protease, Pep-AMC fluorescence. inhibition, % at 11.5 µM. 0.55% of 370,000 active; in the data active = inhibition above about 30%; note: 0% = vehicle wells with enzyme and 100% = no enzyme wells
BJeLR viability – kills HRASV12-expressing BJeLR cells; 0.17% of 300,000 active; BJeLR (HRASV12) viability, CellTiter-Glo ATP luminescence, 48 h; inhibition, % (concentration not given with the values); AID 1554; in the data active = inhibition above about 50%
Yp Topo-I inh – Y. pestis Topo-I inhibition via cleavage products | 0.064% of 360,000 active | activity, % at 10 µM | Y. pestis Topo-I cleavage product accumulation, plate reader; in the data active = activity above about 50%, passing the limit was not always enough
BioA inh-2 – Mtb BioA enzyme inhibition; 310 tested, under 10 active; purified BioA enzyme, plate reader, dose response; shares compounds with BioA inh-1; max activity, %;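 note: top concentration of the dilution series was 10 µM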
Target sequence (P9WQ81 whole entry, looked up): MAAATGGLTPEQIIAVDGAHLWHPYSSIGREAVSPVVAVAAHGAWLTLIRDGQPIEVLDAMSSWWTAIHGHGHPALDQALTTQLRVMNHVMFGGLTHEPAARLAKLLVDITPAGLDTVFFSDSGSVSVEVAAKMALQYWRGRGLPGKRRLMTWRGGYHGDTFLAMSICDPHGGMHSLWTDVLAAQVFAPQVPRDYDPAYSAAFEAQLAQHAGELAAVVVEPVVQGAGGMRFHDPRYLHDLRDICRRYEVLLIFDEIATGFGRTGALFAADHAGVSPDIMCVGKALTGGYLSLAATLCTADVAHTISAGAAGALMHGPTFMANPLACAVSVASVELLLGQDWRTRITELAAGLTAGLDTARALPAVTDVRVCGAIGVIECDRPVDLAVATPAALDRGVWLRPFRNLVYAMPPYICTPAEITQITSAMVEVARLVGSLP
HepG2 cytotox – HepG2 viability loss | 310 tested, under 10 active | HepG2 cytotoxicity, plate reader | shares compounds with BioA inh-1 | AID 651898 | max activity, %
3T3 cytotox 5 – cytotoxicity in NIH3T3 cells. 310 tested, under 10 active. shares compounds with BioA inh-1. activity change, negative = cytotoxicity, % at 26 µM. plate reader
An asterisk follows results filed as active; [ ] = remark or other dose. This is a sample that favours compounds with a hit; in the whole collection about 1.1% have one here. Unless noted, the rule behind the calls is not given here.

For CCOC(=O)c1nnc(-c2cccs2)nc1Oc1ccccc1C(=O)OC the results were RecA splice inh 10.2, Mtb betalactam -4.6, BioA inh-1 -1.8, CCHFV vOTU inh 15.7, BJeLR viability -3.8 and Yp Topo-I inh 9.8.
COc1ccc(NC(=O)c2ccc(Cl)nc2)cc1S(=O)(=O)N1CCOCC1 was read as Mtb betalactam -7.9, BioA inh-1 58.9*, CCHFV vOTU inh -4.9, Yp Topo-I inh 3.8, BioA inh-2 -9.0, HepG2 cytotox -13.5 and 3T3 cytotox 5 -4.2.
C[C@H](CO)N1C[C@H](C)[C@@H](CN(C)Cc2ccc(C(=O)Nc3ccccc3N)cc2)Oc2ccc(NS(=O)(=O)c3cccs3)cc2CC1=O was read as BioA inh-1 0.3.
Cc1noc(C)c1NC(=O)Nc1ccc2c(c1)CC(=O)N([C@@H](C)CO)C[C@H](C)[C@@H](CN(C)Cc1ccc(Oc3ccccc3)cc1)O2 was read as BioA inh-1 2.4.
`COc1ccccc1NC(=O)Nc1cccc(C(=O)O)c1` gave RecA splice inh -0.5, Mtb betalactam 3.0, CCHFV vOTU inh 0.5, BJeLR viability 0.2 and Yp Topo-I inh 1.8.
For CC1(C(=O)NCc2ccc(F)c(F)c2)Cc2c(-c3cccc(C(N)=O)c3)ccnc2O1 (stereo unspecified) the results were BioA inh-1 61.7*, CCHFV vOTU inh -0.8, Yp Topo-I inh 10.0, BioA inh-2 20.2, HepG2 cytotox 13.8 and 3T3 cytotox 5 -1.3.
CO[C@@H]1CN(C)C(=O)c2ccc(NC(=O)C3CCCC3)cc2OC[C@@H](C)N(CCC(F)(F)F)C[C@@H]1C was read as BioA inh-1 0.5.
`COCCN1C(=O)c2ccc(C(=O)Nc3cccnc3)cc2C1=O` gave RecA splice inh -0.5, Mtb betalactam 3.3, BioA inh-1 59.3*, CCHFV vOTU inh 11.0, BJeLR viability 10.4, Yp Topo-I inh -5.8, BioA inh-2 -7.3, HepG2 cytotox -11.7 and 3T3 cytotox 5 3.2.
Screening Cc1nc2nc(SCC(=O)N3CCOCC3)nn2c(C)c1Cc1ccccc1 returned RecA splice inh 0.8, Mtb betalactam -4.7, BioA inh-1 111.3*, CCHFV vOTU inh -9.2, BJeLR viability -6.0, Yp Topo-I inh 2.3, BioA inh-2 -3.9, HepG2 cytotox -6.9 and 3T3 cytotox 5 -6.3.
CCCOC(=O)c1cccc(NC(=O)c2cccnc2)c1 was read as RecA splice inh 0.8, Mtb betalactam 0.2, BioA inh-1 43.3*, CCHFV vOTU inh 0.8, BJeLR viability -3.8, Yp Topo-I inh 0.2, BioA inh-2 -7.6, HepG2 cytotox 7.0 and 3T3 cytotox 5 -3.2.
Screening COc1cccc(CNC(=O)C2CCC(CNc3c(N4CCC(C)CC4)c(=O)c3=O)CC2)c1 (stereo unspecified) returned RecA splice inh -0.3, Mtb betalactam -4.4, BioA inh-1 -1.6, CCHFV vOTU inh 19.6, BJeLR viability -5.3 and Yp Topo-I inh -0.2.
For CCOC(=O)N1CCN(C2=C(NS(=O)(=O)c3ccc(NC(C)=O)cc3)C(=O)c3ccccc3C2=O)CC1 the results were RecA splice inh 1.8, Mtb betalactam 5.6, BioA inh-1 2.1, CCHFV vOTU inh -1.9, BJeLR viability -0.5 and Yp Topo-I inh 11.8.
CCOc1ccc(C2C(C(=O)c3ccc(C)o3)=C(O)C(=O)N2c2cc(C)on2)cc1OC (stereo unspecified) was read as RecA splice inh 1.0, Mtb betalactam -0.2, BioA inh-1 -1.7, CCHFV vOTU inh 12.9, BJeLR viability -3.1 and Yp Topo-I inh -9.0.
For COCC(=O)N(C)C[C@H]1Oc2ncc(C#C[C@@H](C)O)cc2C(=O)N([C@H](C)CO)C[C@H]1C the results were BioA inh-1 -1.3.
`CCc1c(C)nc2ncnn2c1Nc1ccc(C#N)c(Cl)c1` gave RecA splice inh 0.2, Mtb betalactam -5.6, BioA inh-1 40.4*, CCHFV vOTU inh 4.8, BJeLR viability -13.4, Yp Topo-I inh -6.2, BioA inh-2 -5.6, HepG2 cytotox -7.2 and 3T3 cytotox 5 -6.6.
For O=S(=O)(c1ccc(NC(=S)Nc2ccccc2)cc1)N1CCOCC1 the results were RecA splice inh -2.5, Mtb betalactam 1.1, BioA inh-1 -6.0, CCHFV vOTU inh 0.2, BJeLR viability -10.1 and Yp Topo-I inh -8.9.
Screening N#C[C@H]1[C@@H](c2ccccc2)[C@@H](CO)N1S(=O)(=O)Cc1ccccc1 returned BioA inh-1 -0.2.
`O=C(Nc1cccnc1)C1CCN(S(=O)(=O)c2ccc(Cl)cc2)CC1` gave RecA splice inh 2.8, Mtb betalactam 1.7, BioA inh-1 85.5*, CCHFV vOTU inh -3.1, BJeLR viability 9.1, Yp Topo-I inh -2.5, BioA inh-2 -8.7, HepG2 cytotox -13.3 and 3T3 cytotox 5 -2.2.
For O=C(Nc1cccnc1)c1cc2nc(C3CC3)cc(C(F)(F)F)n2n1 the results were RecA splice inh 2.7, Mtb betalactam -6.5, BioA inh-1 89.6*, CCHFV vOTU inh 0.4, BJeLR viability -4.1, Yp Topo-I inh -0.8, BioA inh-2 -3.0, HepG2 cytotox 18.9 and 3T3 cytotox 5 -0.2.
For CC(C)(C)[S@](=O)N1Cc2cc(C(=O)NCc3ccccc3F)nc(-c3cccc(-c4cccnc4)c3)c2[C@@H]1CCO the results were BioA inh-1 42.4*, BioA inh-2 -6.9, HepG2 cytotox inactive and 3T3 cytotox 5 -5.4[23.5 µM].
Screening CNC(=O)C[C@@H]1CC[C@@H]2[C@H](COc3ccc(NC(=O)C4CC4)cc3C(=O)N2C)O1 returned BioA inh-1 -2.3.
For COc1cc(OC)c(C(=O)Nc2cccnc2)cc1OC the results were RecA splice inh -3.8, Mtb betalactam -4.8, BioA inh-1 84.9*, CCHFV vOTU inh -0.1, BJeLR viability 2.8, Yp Topo-I inh -3.8, BioA inh-2 3.7, HepG2 cytotox -7.1 and 3T3 cytotox 5 -3.1.
For Cc1nn(CCC(=O)O)c2nc(-c3cccnc3)cc(C(F)(F)F)c12 the results were RecA splice inh -0.2, Mtb betalactam 3.0, BioA inh-1 47.7*, CCHFV vOTU inh -16.4, BJeLR viability 5.4, Yp Topo-I inh -6.6, BioA inh-2 7.1, HepG2 cytotox 10.4 and 3T3 cytotox 5 -0.5.
Screening CSc1ccc(S(=O)(=O)N2CCC(C(=O)Nc3cccnc3)CC2)cc1 returned RecA splice inh 2.4, Mtb betalactam -6.4, BioA inh-1 70.7*, CCHFV vOTU inh 16.1, BJeLR viability 0.0, Yp Topo-I inh -4.0, BioA inh-2 -6.4, HepG2 cytotox -16.8 and 3T3 cytotox 5 3.2.
For CO[C@H]1CN(C)C(=O)c2ccc(NC(=O)C3CC3)cc2OC[C@H](C)N(C(=O)CN(C)C)C[C@H]1C the results were BioA inh-1 -0.5.
`C[C@@H]1CN([C@H](C)CO)C(=O)c2cc(-c3cccc(F)c3)cnc2O[C@H]1CN(C)S(=O)(=O)c1cccc(F)c1` gave BioA inh-1 6.7.
For COC(=O)C1C(=O)C=C(Nc2ccc(F)cc2)CC1c1ccc(OC)cc1 (stereo unspecified) the results were RecA splice inh -1.0, Mtb betalactam 3.6, BioA inh-1 75.4*, CCHFV vOTU inh -17.9, BJeLR viability -1.0, Yp Topo-I inh 4.2, BioA inh-2 -5.6, HepG2 cytotox 7.6 and 3T3 cytotox 5 -1.7.
Screening c1ccc(NN=C2c3ccccc3-c3ccccc32)cc1 returned BioA inh-1 1.1, CCHFV vOTU inh -7.4 and Yp Topo-I inh -1.4.

Screens from PubChem.
